The values below come from the supplement of paper PMC7411054.

Structures can show the parent of a compound that is named as a salt.

The subject of this experiment is A549-GM130-SQSTM1. Description: phenotypically active (imaging signature differs from DMSO and reproducible) at any of 0.3-9 uM (binary (1 = active, 0 = inactive)); higher = active. The settings on record: treatment time: 24 h. The procedure, abridged:
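Cells from fifteen gene-edited reporter lines (A549, HepG2 and WPMY1) were treated for 24 h at 0.3, 1, 3 or 9 µM and imaged live, four wells per condition. Features were normalised per well to solvent control wells. A condition deviated if ≥3 of 4 wells passed the 95th percentile of control Euclidean distances and was reproducible if its median replicate Pearson correlation beat the 95th percentile of non-replicates; phenotypic activity needed both.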
`N[C@@H]1C[C@H]1c1ccccc1` [Tranylcypromine hydrochloride]: the phenotypically active was 0 (inactive). For the compound `C/C=C1\CN2CC[C@]34c5cc(OC)ccc5N5C(=O)C(O)OC[C@@H]([C@H]53)[C@H]1C[C@H]24` (stereo partly specified) [10-Methoxy-o-demethyltsilanine], the phenotypically active was 0 (inactive). The result for `Fc1ccccc1C1=NCC(=S)N(CC(F)(F)F)c2ccc(Cl)cc21` [quazepam] reads 0 (inactive); that for `COc1c2c(cc3c1OCO3)CC[N+](C)=C2` [Cotarnine chloride], 0 (inactive). For the compound `N[C@H]1C[C@@H]1c1ccccc1` [tranylcypromine], the phenotypically active was 0 (inactive).

Regarding `O=c1ccc2ccc3occc3c2o1` [Angelicin], the phenotypically active was 0 (inactive). Consider `C[C@]12COC(=O)C[C@@H]1CC[C@@H]1[C@@H]2CC[C@@]2(C)[C@H]1CC[C@]2(C)O` [oxandrolone], for which the phenotypically active is 0 (inactive). As for `CC(C)C[C@H](CN)CC(=O)O` [pregabalin], the phenotypically active is 0 (inactive). Take `NC(=S)N/N=C/c1coc2ccccc2c1=O`: the phenotypically active is 0 (inactive). In the case of `O[C@H]1[C@H](O)[C@@H](O)CN2CC[C@H](O)[C@H]12` [Castanospermine] it was 0 (inactive); in that of `Cc1ccc(-c2nc3ccc(C)cn3c2CC(=O)N(C)C)cc1` [zolpidem], 0 (inactive); in that of `CN1C(CC(O)c2ccccc2)CCCC1CC(O)c1ccccc1` (stereo unspecified) [Lobelanidine hydrochloride], 0 (inactive). On to `CNC(=O)Oc1ccc2c(c1)[C@]1(C)CCN(C)O[C@@H]1N2C` [Geneserine], for which the phenotypically active was 0 (inactive).

In the case of `COc1ccc(C(=O)OC2C[C@H]3CC[C@H](C2)N3C)cc1OC` (stereo partly specified) [Convolamine hydrochloride], the phenotypically active was 0 (inactive).

With `CC(C)[N+](C)(CCC(C(N)=O)(c1ccccc1)c1ccccc1)C(C)C` [isopropamide-iodide], the phenotypically active is 0 (inactive). The result for `CC(C)N(CCC(C(N)=O)(c1ccccc1)c1ccccn1)C(C)C` (stereo unspecified) [disopyramide] reads 0 (inactive); that for `O=C1C[C@@H]2OCC=C3C[N+]4([O-])CC[C@]56c7ccccc7N1[C@H]5[C@H]2[C@H]3C[C@@H]64` (stereo partly specified) [Genostrychnine base], 0 (inactive); that for `C[C@@H]1CN([C@H]2CC[C@](C#N)(c3ccc(F)cc3)CC2)CC[C@]1(C(=O)O)c1ccccc1` [levocabastine], 0 (inactive).

As to `Cc1ccc(C[N+](C)(C)C)o1` [5-Methylfurmethiodide], the phenotypically active is 0 (inactive). The result for `COc1cc2c3cc1Oc1cc(ccc1O)C[C@@H]1c4c(cc(OC)c(O)c4Oc4cccc(c4)C[C@@H]3N(C)CC2)CC[N+]1(C)C` [Tubocurarine chloride pentahydrate (+)] reads 0 (inactive). With `CCCC(C)C1(CC)C(=O)N=C(S)NC1=O` (stereo unspecified) [thiopental], the phenotypically active is 0 (inactive).

With `C=C1[C@H]2C[C@@]3([C@@H]1O)[C@@H](C[C@@H]2O)[C@]12[C@@H]4C[C@H]3[C@H]1N(CC)C[C@]4(C)CC[C@@H]2O` [Napelline], the phenotypically active was 0 (inactive). On to `CO[C@H](C)[C@](O)(C(=O)OCC1=CCN2CC[C@H](O)[C@@H]12)C(C)C` [Heliotrine], for which the phenotypically active is 0 (inactive).

For the compound `C/C=C1\C[C@@H](C)[C@](O)(CO)C(=O)OCC2=CCN3CC[C@@H](OC1=O)[C@@H]23` [Retrorsine], the phenotypically active is 0 (inactive). As to `CN(C)NC(=O)CCC(=O)O` [Daminozide], the phenotypically active was 0 (inactive). For the compound `CN1[C@@H]2CC(=O)C[C@H]1[C@H](O)C2` [6-Hydroxytropinone], the phenotypically active is 0 (inactive).

Consider `COc1ccc2c3c1O[C@H]1C(=O)CC[C@H]4[C@@H](C2)N(C)CC[C@]314` [hydrocodone], for which the phenotypically active is 0 (inactive). For the compound `CCN(C(C)=O)c1cccc(-c2ccnc3c(C#N)cnn23)c1` [zaleplon], the phenotypically active was 0 (inactive). Consider `C[N+]1([O-])[C@@H]2C[C@@H](OC(=O)[C@H](CO)c3ccccc3)C[C@H]1[C@@H]1O[C@@H]12` (stereo partly specified) [Genoscopolamine HBr], for which the phenotypically active is 0 (inactive). As for `NCC1(CC(=O)O)CCCCC1` [gabapentin], the phenotypically active is 0 (inactive). The result for `CN1CCc2cc3c(cc2[C@H]1[C@@H]1OC(=O)c2c1ccc1c2OCO1)OCO3` [bicuculine] reads 0 (inactive); that for `c1cncc(C2CC3CCN2CC3)c1` (stereo unspecified) [RJR 2429 dihydrochloride], 0 (inactive); that for `CC1=CC(=O)C2=C(C)C[C@H](O)[C@@H]3[C@H](OC(=O)[C@H]3C)[C@@H]12` [Austricine hydrate], 0 (inactive). The result for `C=C(C)[C@H]1CN[C@H](C(=O)O)[C@H]1CC(=O)O` [Kainic acid] reads 0 (inactive); that for `C[C@H]1CCC2(NC1)O[C@H]1C[C@H]3[C@@H]4CC[C@H]5C[C@@H](O[C@@H]6O[C@H](CO)[C@H](O[C@@H]7O[C@H](CO)[C@@H](O)[C@H](O[C@@H]8OC[C@@H](O)[C@H](O)[C@H]8O)[C@H]7O[C@@H]7O[C@H](CO)[C@@H](O)[C@H](O)[C@H]7O)[C@H](O)[C@H]6O)CC[C@]5(C)[C@H]4CC[C@]3(C)[C@H]1[C@@H]2C` (stereo partly specified) [Tomatine], 0 (inactive). In the case of `CN1[C@@H]2C[C@@H](OC(=O)[C@H](CO)c3ccccc3)C[C@H]1[C@@H]1O[C@@H]12` [Scopolamine hydrobromide] it was 0 (inactive).
